Active and inactive are the calls of the source. Rule for the calls: active = hit-call score of the fitted dose curve at least 0.9, where 1 is the maximum; inactive = score below 0.9.
Legend:
[1] = read-out: C-C motif chemokine 2 (Homo sapiens) (UniProt P13500); assay: BSK_KF3CT_MCP1: BioMAP Diversity Plus: KF3CT Assay for Monocyte Chemoattractant Protein 1 (MCP1/CCL2) Biomarker Activity (AID 2283073); details: primary human keratinocytes with fibroblasts; actives raise or lower the signal
Outline: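 Human keratinocyte plus foreskin fibroblast primary co-culture exposed to chemical for 24 h. MCP-1 levels measured by ELISA. Bidirectional curve fitting relative to DMSO negative control as baseline.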

[2] = read-out: Matrix Metallopeptidase 9 (MMP9), MMP9 (gene 4318); assay: BSK_KF3CT_MMP9: BioMAP Diversity Plus: KF3CT Assay for Matrix Metallopeptidase 9 (MMP9) Biomarker Activity (AID 2283074); details: primary human keratinocytes with fibroblasts; actives raise or lower the signal;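 for AC50: MMP9 protein level quantified by ELISA in the co-culture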
Outline: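 MMP-9 quantified by ELISA after 24 h chemical treatment of primary human skin keratinocyte/fibroblast co-cultures; gain or loss fitted against DMSO, with parallel SRB staining (0.1% SRB, 560 nm) for overt cytotoxicity.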

[3] = read-out: urokinase plasminogen activator (uPA), PLAU (gene 5328); assay: BSK_KF3CT_uPA: BioMAP Diversity Plus: KF3CT Assay for urokinase plasminogen activator (uPA) Biomarker Activity (AID 2283075); details: primary human keratinocytes with fibroblasts; actives raise or lower the signal
Outline: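 ELISA read-out of uPA 24 h after dosing human skin keratinocytes co-cultured with foreskin fibroblasts. Signal change fitted both ways relative to DMSO; sulforhodamine B on parallel cultures marks overt cytotoxicity.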

CD40, CD40 (gene 958) = assay: BSK_LPS_CD40: BioMAP Diversity Plus: LPS Assay for CD40 Biomarker Activity (AID 2283076); details: primary human HUVEC with PBMC; actives raise or lower the signal
Outline: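 Primary human umbilical vein endothelial cells co-cultured with peripheral blood mononuclear cells, LPS-stimulated, were dosed with chemical and read 24 h later. CD40 levels were measured by ELISA and fitted bidirectionally against DMSO as negative control and baseline.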

[4] = read-out: E-selectin (Homo sapiens) (UniProt P16581); assay: BSK_LPS_Eselectin: BioMAP Diversity Plus: LPS Assay for Eselectin Biomarker Activity (AID 2283077); details: primary human HUVEC with PBMC; actives raise or lower the signal
Outline: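 Human umbilical vein endothelial cells co-cultured with peripheral blood mononuclear cells under LPS stimulation; E-selectin measured by ELISA 24 h after chemical dosing. Activity fitted bidirectionally against DMSO as negative control and baseline.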

[5] = read-out: Interleukin-8 (IL8), CXCL8 (gene 3576); assay: BSK_LPS_IL8: BioMAP Diversity Plus: LPS Assay for Interleukin-8 (IL8) Biomarker Activity (AID 2283078); details: primary human HUVEC with PBMC; actives raise or lower the signal
Outline: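 Human umbilical vein endothelial cells co-cultured with PBMC were stimulated with LPS; IL-8 levels were measured by ELISA 24 h after chemical dosing. Activity was fitted bidirectionally against DMSO as negative control and baseline.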

[6] = BSK_LPS_SRB: Viability Assessment in the BioMAP Diversity Plus: LPS Assay (AID 2283079); details: primary human HUVEC with PBMC;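 note: total protein by sulforhodamine B absorbance as a cytotoxicity measure; measured one day after compound addition; fitted in both directions against DMSO so loss or gain of signal counts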
Outline: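 Human umbilical vein endothelial cells co-cultured with PBMC (LPS system) were dosed for 24 h. Total protein was stained with 0.1% sulforhodamine B after 10% TCA fixation, read at 560 nm, and fitted bidirectionally against DMSO baseline.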

[7] = read-out: Interleukin-1 alpha (IL1a), IL1A (gene 3552); assay: BSK_LPS_IL1a: BioMAP Diversity Plus: LPS Assay for Interleukin-1 alpha (IL1a) Biomarker Activity (AID 2283080); details: primary human HUVEC with PBMC; actives raise or lower the signal
Outline: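 Human umbilical vein endothelial cells co-cultured with peripheral blood mononuclear cells were LPS-stimulated and exposed to test chemicals for 24 h. IL-1 alpha was quantified by ELISA, with bidirectional curve fitting against DMSO as the negative control and baseline.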

[8] = read-out: Monocyte Chemoattractant Protein-1 (MCP1), CCL2 (gene 6347); assay: BSK_LPS_MCP1: BioMAP Diversity Plus: LPS Assay for Monocyte Chemoattractant Protein-1 (MCP1) Biomarker Activity (AID 2283081); details: primary human HUVEC with PBMC; actives raise or lower the signal;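 for AC50: co-culture stimulated with LPS; secreted MCP-1 protein quantified by ELISA in culture supernatant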
Outline: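 HUVEC plus PBMC co-culture (human primary cells, LPS system) exposed to test chemical for 24 h; MCP-1 measured by ELISA. Bidirectional curve fitting against DMSO baseline; parallel SRB total-protein staining flags overt cytotoxicity.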

[9] = BSK_LPS_PGE2: BioMAP Diversity Plus: LPS Assay for Prostaglandin E2 (PGE2) Biomarker Activity (AID 2283082); details: primary human HUVEC with PBMC; actives raise or lower the signal;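 for AC50: secreted prostaglandin E2 measured by ELISA in LPS-stimulated co-culture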
Outline: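 ELISA read-out of PGE2 from human umbilical vein endothelial cells co-cultured with peripheral blood mononuclear cells under LPS, 24 h post-dose. Gain or loss of signal scored relative to DMSO baseline.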

Sequence of E-selectin (Homo sapiens) (P16581 whole entry, looked up): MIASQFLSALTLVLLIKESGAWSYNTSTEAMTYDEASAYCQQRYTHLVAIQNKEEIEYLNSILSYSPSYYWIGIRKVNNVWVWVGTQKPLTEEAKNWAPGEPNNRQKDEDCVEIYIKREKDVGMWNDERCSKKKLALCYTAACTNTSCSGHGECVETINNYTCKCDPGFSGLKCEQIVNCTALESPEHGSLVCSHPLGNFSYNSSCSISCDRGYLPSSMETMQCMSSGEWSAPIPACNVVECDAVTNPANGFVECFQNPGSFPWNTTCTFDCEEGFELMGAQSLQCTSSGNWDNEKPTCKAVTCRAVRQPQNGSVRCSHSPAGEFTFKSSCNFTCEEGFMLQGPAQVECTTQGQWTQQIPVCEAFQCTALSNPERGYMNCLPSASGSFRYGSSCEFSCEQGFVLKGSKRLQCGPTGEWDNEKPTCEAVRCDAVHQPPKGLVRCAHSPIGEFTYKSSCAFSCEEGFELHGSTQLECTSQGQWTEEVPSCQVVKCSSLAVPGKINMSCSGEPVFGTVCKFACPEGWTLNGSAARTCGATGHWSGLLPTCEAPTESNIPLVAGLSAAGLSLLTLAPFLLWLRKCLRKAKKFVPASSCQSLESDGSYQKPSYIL

Row | SMILES | outcome [1] | outcome [2] | outcome [3] | outcome (CD40, CD40 (gene 958)) | outcome [4] | AC50 [5] | outcome [6] | outcome [7] | outcome [8] | outcome [9] | outcome [5] | AC50 [9] | AC50 (CD40, CD40 (gene 958)) | AC50 [6] | AC50 [2] | AC50 [4] | AC50 [7] | AC50 [8] | AC50 [1] | AC50 [3]
1 | CN(C)C(=O)NC1(c2ccccc2)CCN(CCC[C@]2(c3ccc(Cl)c(Cl)c3)CCCN(C(=O)c3ccccc3)C2)CC1 | inactive | inactive | inactive | inactive | inactive | 8.1 µM (active) | inactive | inactive | inactive | inactive | – | – | – | – | – | – | – | – | – | –
2 | CC(C)NCC(O)c1ccc(O)c(O)c1 (stereo not given) | inactive | inactive | inactive | inactive | inactive | – | inactive | inactive | inactive | inactive | inactive | – | – | – | – | – | – | – | – | –
3 | CC1(C)C(=O)NC(=O)N1CO | inactive | inactive | inactive | inactive | inactive | – | inactive | inactive | inactive | – | inactive | 0.749 µM (active) | – | – | – | – | – | – | – | –
4 | CC(=O)O[C@]1(C(C)=O)CC[C@H]2[C@@H]3C=C(Cl)C4=CC(=O)[C@@H]5C[C@@H]5[C@]4(C)[C@H]3CC[C@@]21C | inactive | inactive | inactive | – | inactive | – | – | inactive | inactive | inactive | inactive | – | 31.5 µM (active) | 30.9 µM (active) | – | – | – | – | – | –
5 | CC(C)COC(=O)CCCCC(=O)OCC(C)C | inactive | inactive | inactive | inactive | inactive | – | inactive | inactive | inactive | inactive | inactive | – | – | – | – | – | – | – | – | –
6 | CO[C@@H]1COCC[C@@H]1N[C@@H]1CC[C@@](C(=O)N2CCc3ncc(C(F)(F)F)cc3C2)(C(C)C)C1 | inactive | inactive | inactive | inactive | inactive | – | inactive | inactive | inactive | inactive | inactive | – | – | – | – | – | – | – | – | –
7 | O=C1O[C@H]([C@H](O)CO)C(O)=C1O | inactive | inactive | inactive | inactive | inactive | – | inactive | inactive | inactive | inactive | inactive | – | – | – | – | – | – | – | – | –
8 | CCCCCCCC(=O)OC | inactive | inactive | inactive | inactive | inactive | – | inactive | inactive | inactive | inactive | inactive | – | – | – | – | – | – | – | – | –
9 | S=c1[nH]c2ccccc2s1 | inactive | inactive | inactive | inactive | inactive | – | inactive | inactive | inactive | – | inactive | 12.9 µM (active) | – | – | – | – | – | – | – | –
10 | O=C(O)c1[nH]n(-c2ccc(S(=O)(=O)O)cc2)c(=O)c1N=Nc1ccc(S(=O)(=O)O)cc1 | inactive | inactive | inactive | inactive | inactive | – | inactive | inactive | inactive | inactive | inactive | – | – | – | – | – | – | – | – | –
11 | O=C1NC(=O)C(c2ccccc2)(c2ccccc2)N1 | inactive | inactive | inactive | inactive | inactive | – | inactive | inactive | inactive | inactive | inactive | – | – | – | – | – | – | – | – | –
12 | CCCCCCCCCCCCCCCCO | inactive | inactive | inactive | inactive | inactive | – | inactive | inactive | inactive | inactive | inactive | – | – | – | – | – | – | – | – | –
13 | Oc1ccc(O)cc1 | inactive | – | inactive | inactive | – | 30.7 µM (active) | inactive | – | – | – | – | 30 µM (active) | – | – | 20 µM (active) | 26.2 µM (active) | 8.51 µM (active) | 25.8 µM (active) | – | –
14 | NCCOCCOCCN | inactive | inactive | inactive | inactive | inactive | – | inactive | inactive | inactive | inactive | inactive | – | – | – | – | – | – | – | – | –
15 | Cc1cc(Cc2ccc(N)c(C)c2)ccc1N | inactive | inactive | inactive | inactive | inactive | – | inactive | inactive | inactive | inactive | inactive | – | – | – | – | – | – | – | – | –
16 | Nc1nc(=S)c2[nH]cnc2[nH]1 | inactive | inactive | inactive | inactive | inactive | – | inactive | inactive | inactive | – | inactive | 20 µM (active) | – | – | – | – | – | – | – | –
17 | CCCCOC(=O)CCCCC(=O)OCCCC | inactive | inactive | inactive | inactive | inactive | – | inactive | inactive | inactive | inactive | inactive | – | – | – | – | – | – | – | – | –
18 | N[C@@H](Cc1c[nH]c2ccccc12)C(=O)O | inactive | inactive | inactive | inactive | inactive | – | inactive | inactive | inactive | inactive | inactive | – | – | – | – | – | – | – | – | –
19 | CN(C)C(=O)NC1(c2ccccc2)CCN(CC[C@@]2(c3ccc(F)c(F)c3)CN(C(=O)c3ccccc3)CCO2)CC1 | inactive | inactive | inactive | inactive | inactive | – | inactive | inactive | inactive | inactive | inactive | – | – | – | – | – | – | – | – | –
20 | CCCCCCCCCCCCCCOS(=O)(=O)O | – | – | – | inactive | inactive | – | inactive | inactive | inactive | inactive | inactive | – | – | – | 8.96 µM (active) | – | – | – | 8.92 µM (active) | 9.42 µM (active)
21 | COC(=O)CCCC(=O)OC | inactive | inactive | inactive | inactive | inactive | – | inactive | inactive | inactive | inactive | inactive | – | – | – | – | – | – | – | – | –
22 | CCOCCOCCO | inactive | inactive | inactive | inactive | inactive | – | inactive | inactive | inactive | inactive | inactive | – | – | – | – | – | – | – | – | –
23 | CCc1nc(N)nc(N)c1-c1ccc(Cl)cc1 | inactive | inactive | inactive | inactive | inactive | – | inactive | inactive | inactive | inactive | inactive | – | – | – | – | – | – | – | – | –
24 | Nc1nc(Cl)nc2c1ncn2[C@H]1C[C@H](O)[C@@H](CO)O1 | inactive | inactive | inactive | – | inactive | 0.628 µM (active) | – | – | – | inactive | – | – | 2.29 µM (active) | 0.814 µM (active) | – | – | 1.68 µM (active) | 0.659 µM (active) | – | –
25 | NC(=Nc1ccccc1)Nc1ccccc1 | inactive | inactive | inactive | inactive | inactive | – | inactive | inactive | inactive | inactive | inactive | – | – | – | – | – | – | – | – | –
26 | CC(=O)OCC(COC(C)=O)OC(C)=O | inactive | inactive | inactive | inactive | inactive | – | inactive | inactive | inactive | inactive | inactive | – | – | – | – | – | – | – | – | –
27 | NC1CCCCC1 | inactive | inactive | inactive | inactive | inactive | – | inactive | inactive | inactive | inactive | inactive | – | – | – | – | – | – | – | – | –

— PubChem BioAssay (EPA / NIEHS)
